Reference: PubChem BioAssay (EPA / NIEHS)
The source made the active and inactive calls. How the source made its calls: active means hit-call score of the fitted dose curve at least 0.9, where 1 is the maximum; inactive means score below 0.9.

How the values were obtained:
[1] = read-out: TIMP metallopeptidase inhibitor 1 (TIMP1), TIMP1 (gene 7076); assay: BSK_hDFCGF_TIMP1: BioMAP Diversity Plus: hDFCGF Assay for TIMP metallopeptidase inhibitor 1 (TIMP1) Biomarker Activity (AID 2283062); settings: primary human foreskin fibroblasts; actives raise or lower the signal
Summary of the method: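 TIMP-1 measured by ELISA 24 h after chemical dosing of primary human skin fibroblasts, with gain or loss fitted relative to DMSO. Parallel SRB staining (560 nm) monitored overt cytotoxicity.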

[2] = read-out: Monokine induced gamma interferon (MIG), CXCL9 (gene 4283); assay: BSK_hDFCGF_MIG: BioMAP Diversity Plus: hDFCGF Assay for Monokine induced gamma interferon (MIG) Biomarker Activity (AID 2283063); settings: primary human foreskin fibroblasts; actives raise or lower the signal
Summary of the method: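 Human primary foreskin fibroblasts in the hDFCGF system, exposed to test chemical for 24 h; MIG measured by ELISA. Bidirectional curve fitting against DMSO negative control as activity baseline.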

[3] = read-out: Vascular cell adhesion molecule 1 (VCAM1), VCAM1 (gene 7412); assay: BSK_hDFCGF_VCAM1: BioMAP Diversity Plus: hDFCGF Assay for Vascular cell adhesion molecule 1 (VCAM1) Biomarker Activity (AID 2283065); settings: primary human foreskin fibroblasts; actives raise or lower the signal;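 on AC50: VCAM-1 protein level quantified by ELISA after 24 h chemical exposure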
Summary of the method: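 ELISA readout of VCAM-1 on human dermal fibroblast primary cultures, 24 h after chemical exposure. Gain or loss of signal fitted in both directions against DMSO baseline.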

[4] = read-out: Plasminogen activator inhibitor-1 (PAI1), SERPINE1 (gene 5054); assay: BSK_hDFCGF_PAI1: BioMAP Diversity Plus: hDFCGF Assay for Plasminogen activator inhibitor-1 (PAI1) Biomarker Activity (AID 2283066); settings: primary human foreskin fibroblasts; actives raise or lower the signal
Summary of the method: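 PAI-1 levels, determined by ELISA, served as the endpoint in human foreskin fibroblast cultures exposed to compound for 24 h, with DMSO as baseline.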

[5] = read-out: Interferon-gamma inducible Protein 10 (IP10), CXCL10 (gene 3627); assay: BSK_KF3CT_IP10: BioMAP Diversity Plus: KF3CT Assay for Interferon-gamma inducible Protein 10 (IP10) Biomarker Activity (AID 2283068); settings: primary human keratinocytes with fibroblasts; actives raise or lower the signal
Summary of the method: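 In a primary skin co-culture of keratinocytes and fibroblasts, IP-10 is quantified by ELISA at 24 h after dosing. SRB staining of parallel wells monitors overt toxicity. Curves are fitted both directions against DMSO.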

[6] = BSK_KF3CT_SRB: Viability Assessment in the BioMAP Diversity Plus: KF3CT Assay (AID 2283069); settings: primary human keratinocytes with fibroblasts;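 further: total protein by sulforhodamine B staining as a cytotoxicity measure; read 24 h after compound addition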
Summary of the method: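 Keratinocytes co-cultured with foreskin fibroblasts (human primary); chemical added, 24 h; fix 10% TCA, stain 0.1% SRB, A560. Bidirectional fit vs DMSO.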

[7] = read-out: Interleukin-1 alpha (IL1a), IL1A (gene 3552); assay: BSK_KF3CT_IL1a: BioMAP Diversity Plus: KF3CT Assay for Interleukin-1 alpha (IL1a) Biomarker Activity (AID 2283070); settings: primary human keratinocytes with fibroblasts; actives raise or lower the signal
Summary of the method: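 Chemicals were dosed onto co-cultured human keratinocytes and foreskin fibroblasts, IL-1a was quantified by ELISA at 24 h, and activity was fitted in both directions relative to DMSO controls.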

[8] = read-out: TIMP metallopeptidase inhibitor 2 (TIMP2), TIMP2 (gene 7077); assay: BSK_KF3CT_TIMP2: BioMAP Diversity Plus: KF3CT Assay for TIMP metallopeptidase inhibitor 2 (TIMP2) Biomarker Activity (AID 2283071); settings: primary human keratinocytes with fibroblasts; actives raise or lower the signal
Summary of the method: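 Keratinocyte–fibroblast co-culture, 24 h exposure; TIMP-2 ELISA, DMSO-normalised bidirectional fit. Parallel SRB (0.1%, TCA-fixed, 560 nm) total-protein staining gauges cytotoxicity.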

[9] = read-out: Transforming growth factor beta 1 (TGFb1), TGFB1 (gene 7040); assay: BSK_KF3CT_TGFb1: BioMAP Diversity Plus: KF3CT Assay for Transforming growth factor beta 1 (TGFb1) Biomarker Activity (AID 2283072); settings: primary human keratinocytes with fibroblasts; actives raise or lower the signal
Summary of the method: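 Signal changes in either direction, relative to DMSO, define activity here. TGF-b1 is read by ELISA from a human keratinocyte-fibroblast co-culture 24 h post-dose.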

[10] = read-out: C-C motif chemokine 2 (Homo sapiens) (UniProt P13500); assay: BSK_KF3CT_MCP1: BioMAP Diversity Plus: KF3CT Assay for Monocyte Chemoattractant Protein 1 (MCP1/CCL2) Biomarker Activity (AID 2283073); settings: primary human keratinocytes with fibroblasts; actives raise or lower the signal
Summary of the method: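 ELISA read-out of MCP-1, 24 h post-dose, in primary human skin keratinocytes co-cultured with fibroblasts. Parallel SRB staining monitors cytotoxicity; changes fitted both directions relative to DMSO.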

[11] = read-out: Matrix Metallopeptidase 9 (MMP9), MMP9 (gene 4318); assay: BSK_KF3CT_MMP9: BioMAP Diversity Plus: KF3CT Assay for Matrix Metallopeptidase 9 (MMP9) Biomarker Activity (AID 2283074); settings: primary human keratinocytes with fibroblasts; actives raise or lower the signal
Summary of the method: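 Human keratinocyte/foreskin fibroblast co-culture; compound added; 24 h; MMP-9 by ELISA; bidirectional fit vs DMSO baseline.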

[12] = read-out: CD40, CD40 (gene 958); assay: BSK_LPS_CD40: BioMAP Diversity Plus: LPS Assay for CD40 Biomarker Activity (AID 2283076); settings: primary human HUVEC with PBMC; actives raise or lower the signal
Summary of the method: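 In the LPS system of human endothelial cells with peripheral blood mononuclear cells, CD40 levels were read by ELISA 24 h post-treatment. Signal changes in either direction were fitted against the DMSO baseline, with parallel SRB protein staining.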

[13] = read-out: E-selectin (Homo sapiens) (UniProt P16581); assay: BSK_LPS_Eselectin: BioMAP Diversity Plus: LPS Assay for Eselectin Biomarker Activity (AID 2283077); settings: primary human HUVEC with PBMC; actives raise or lower the signal
Summary of the method: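 E-selectin ELISA on LPS-stimulated endothelial cell/PBMC co-cultures, read 24 h post-treatment; gains and losses fitted against DMSO. Parallel SRB staining (0.1% SRB after 10% TCA fixation, 560 nm) flags overt cytotoxicity.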

[14] = read-out: Interleukin-8 (IL8), CXCL8 (gene 3576); assay: BSK_LPS_IL8: BioMAP Diversity Plus: LPS Assay for Interleukin-8 (IL8) Biomarker Activity (AID 2283078); settings: primary human HUVEC with PBMC; actives raise or lower the signal
Summary of the method: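 ELISA read-out of IL-8 after 24 h chemical treatment of LPS-activated endothelial/PBMC human primary co-cultures. Changes either up or down relative to DMSO; overt cytotoxicity checked by sulforhodamine B staining in parallel wells.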

[15] = BSK_LPS_SRB: Viability Assessment in the BioMAP Diversity Plus: LPS Assay (AID 2283079); settings: primary human HUVEC with PBMC;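 further: total protein by sulforhodamine B absorbance as a cytotoxicity measure; measured one day after compound addition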
Summary of the method: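 SRB viability endpoint: cells fixed with 10% TCA, stained with 0.1% SRB, read at 560 nm, 24 h post-dose. HUVEC/PBMC co-culture; signal change in either direction scored relative to DMSO.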

[16] = read-out: Interleukin-1 alpha (IL1a), IL1A (gene 3552); assay: BSK_LPS_IL1a: BioMAP Diversity Plus: LPS Assay for Interleukin-1 alpha (IL1a) Biomarker Activity (AID 2283080); settings: primary human HUVEC with PBMC; actives raise or lower the signal
Summary of the method: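 Readout is IL-1a level by ELISA, 24 h post-dose, fitted as gain or loss relative to DMSO. System: LPS-activated human primary co-culture of vascular endothelium and peripheral blood mononuclear cells, with parallel SRB total-protein cytotoxicity.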

[17] = read-out: Monocyte Chemoattractant Protein-1 (MCP1), CCL2 (gene 6347); assay: BSK_LPS_MCP1: BioMAP Diversity Plus: LPS Assay for Monocyte Chemoattractant Protein-1 (MCP1) Biomarker Activity (AID 2283081); settings: primary human HUVEC with PBMC; actives raise or lower the signal;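 on AC50: secreted MCP-1 protein quantified by ELISA in culture supernatant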
Summary of the method: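 Secreted MCP-1 read by ELISA at 24 h post-dosing in an LPS-activated co-culture of endothelial cells with peripheral blood mononuclear cells. Fits run in both directions, DMSO as baseline; parallel SRB staining tracks overt cytotoxicity.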

[18] = read-out: Matrix Metallopeptidase 1 (MMP1), MMP1 (gene 4312); assay: BSK_hDFCGF_MMP1: BioMAP Diversity Plus: hDFCGF Assay for Matrix Metallopeptidase 1 (MMP1) Biomarker Activity (AID 2283064); settings: primary human foreskin fibroblasts; actives raise or lower the signal
Summary of the method: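 hDFCGF primary fibroblasts (human foreskin); chemical added; 24 h; MMP1 by ELISA; bidirectional fit vs DMSO.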

[19] = read-out: urokinase plasminogen activator (uPA), PLAU (gene 5328); assay: BSK_KF3CT_uPA: BioMAP Diversity Plus: KF3CT Assay for urokinase plasminogen activator (uPA) Biomarker Activity (AID 2283075); settings: primary human keratinocytes with fibroblasts; actives raise or lower the signal
Summary of the method: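 ELISA readout of uPA, analyzed for signal gain or loss relative to DMSO, from a human primary keratinocyte–foreskin fibroblast co-culture measured 24 h after chemical treatment.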

Measured: AC50

E-selectin (Homo sapiens), sequence (P16581 whole entry, looked up): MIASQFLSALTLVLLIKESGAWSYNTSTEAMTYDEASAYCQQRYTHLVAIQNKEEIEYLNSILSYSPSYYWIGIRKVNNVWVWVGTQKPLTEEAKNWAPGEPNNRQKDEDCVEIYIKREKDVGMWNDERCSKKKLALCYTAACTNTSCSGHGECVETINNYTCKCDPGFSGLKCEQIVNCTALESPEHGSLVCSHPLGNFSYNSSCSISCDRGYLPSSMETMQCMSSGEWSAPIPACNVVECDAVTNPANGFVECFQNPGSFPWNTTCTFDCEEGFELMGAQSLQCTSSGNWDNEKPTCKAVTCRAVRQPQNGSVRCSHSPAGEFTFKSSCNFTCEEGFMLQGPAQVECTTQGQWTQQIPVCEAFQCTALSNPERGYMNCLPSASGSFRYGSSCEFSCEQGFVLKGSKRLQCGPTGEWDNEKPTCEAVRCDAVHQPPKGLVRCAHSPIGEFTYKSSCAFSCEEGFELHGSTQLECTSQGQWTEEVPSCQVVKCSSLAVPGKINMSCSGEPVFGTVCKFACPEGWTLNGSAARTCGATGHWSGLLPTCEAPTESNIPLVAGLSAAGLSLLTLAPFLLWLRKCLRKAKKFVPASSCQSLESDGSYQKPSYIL

N=C(N)c1ccc(OCCCCCOc2ccc(C(=N)N)cc2)cc1
active: [1] 27.2 µM | [3] 28.1 µM | [4] 28.5 µM | [14] 12.7 µM | [16] 17.5 µM
not listed: [18] | [19]
inactive: all other assays above

COCN(COC)c1nc(N(COC)COC)nc(N(COC)COC)n1
not listed: [11] | [19]
inactive: all other assays above

CCCCCCCCCCCCCCC
not listed: [11] | [19]
inactive: all other assays above

CN(C)c1ccc(C(=C2C=CC(=[N+](C)C)C=C2)c2ccccc2)cc1
inactive: [14]
active: [1] 0.0082 µM | [2] 0.0509 µM | [18] 0.765 µM | [3] 0.0134 µM | [4] 0.0185 µM | [5] 0.39 µM | [6] 0.318 µM | [7] 0.359 µM | [8] 0.795 µM | [9] 0.194 µM | [10] 0.699 µM | [12] 0.0133 µM | [13] 0.0082 µM | [15] 0.149 µM | [16] 0.00944 µM | [17] 0.0133 µM

O=P(O)(O)CCC(F)(F)C(F)(F)C(F)(F)C(F)(F)C(F)(F)C(F)(F)F
not listed: [9]
inactive: all other assays above

CCCCCCCCCCCCCCCCCC[N+](C)(C)Cc1ccccc1
active: [1] 0.553 µM | [2] 1.86 µM | [18] 3.93 µM | [3] 0.715 µM | [4] 0.636 µM | [5] 2.54 µM | [6] 2.62 µM | [7] 4.24 µM | [8] 3.25 µM | [10] 6.52 µM | [12] 2.74 µM | [13] 2.87 µM | [14] 5.17 µM | [15] 2.66 µM | [16] 2.71 µM | [17] 2.97 µM
inactive: [9]

Cc1ccc(N=Nc2c(O)ccc3ccccc23)c(C)c1
active: [3] 5.25 µM | [8] 4.11 µM
not listed: [11] | [19]
inactive: all other assays above

CC(C)(C)c1ccc(O)c(O)c1
active: [1] 31.6 µM | [2] 31.2 µM | [18] 30.6 µM | [3] 15.5 µM | [5] 33.8 µM | [7] 13 µM | [12] 20 µM | [13] 33.4 µM | [14] 30.6 µM | [15] 31.4 µM | [16] 29.3 µM | [17] 29.1 µM
inactive: [4] | [6] | [8] | [9] | [10]

CC(=O)Nc1ccc(O)cc1
not listed: [11] | [19]
inactive: all other assays above

CN(C)CCOC(c1ccccc1)c1ccccc1
not listed: [11] | [19]
inactive: all other assays above
